# According to PubChem BioAssay:
# Activity calls are given as the source filed them.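 How the source made its calls, unless noted: active means inhibition above 20% together with a positive visual image hit; inconclusive means visual image hit but inhibition not above 20%; inactive means no visual image hit.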
# Legend:
# [1] = inhibitors of TNFa-induced NFkB p65 translocation, primary screen, imaging, HUVEC, MLSMR starter and 10KST1 sets (AID 438); conditions: HUVEC TNFa-induced p65 nuclear translocation; cell count: measured here: nuclei count (cytotoxicity indicator), at 2.08 µM; inhibition: at 2 µM, stronger effect = higher value, 0% TNFa-plus-vehicle, 100% no-TNFa wells;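 further: compound added about 3h40 before a 20 min TNFalpha stimulation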;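 on inhibition: signal is the nuclear over cytoplasmic p65 intensity ratio per well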
# [2] = inhibitors of mutant huntingtin aggregation, primary screen, imaging, exon1htt(103Q)mCFP cells, high-content imaging (AID 483;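 active means visual image review flags a hit and inhibition of aggregation exceeds 20%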;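 further: compound exposure lasted 3 days before fixation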;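 on nuclei count: percent of the per-plate median nuclei count of sample wells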); conditions: exon1htt(103Q)mCFP cell line, aggregate imaging, at 2 µM; inhibition of aggregation: stronger effect = higher value; nuclei count: measured here: cell count, toxicity
# [3] = inhibitors of E-selectin induction by TNFa, primary screen, imaging, HUVEC, immunofluorescence, MLSMR starter and 10KST1 sets (AID 487;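 active means visually confirmed hit in the image check and inhibition above 20%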;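 on inhibition: signal is fraction of cell area covered by stained E-selectin grains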;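 on nuclei count: 100% = median nuclei count of all wells on the same plate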); conditions: HUVEC TNFalpha-induced E-selectin immunofluorescence imaging, at 2 µM; inhibition: stronger effect = higher value; nuclei count: measured here: cell number, toxicity
# [4] = target: Voltage-gated potassium channel subunit beta-2 (Rattus norvegicus) (UniProt P62483); experiment: KvBeta enzyme negative modulators, primary screen, biochemical, NADPH fluorescence (AID 622;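 active means fluorescence slope higher than the sample average by over 3 SD, cut at about -0.22 in these data, passing the limit was not always enough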;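 further: slope of raw intensity against log time taken from 70 to 1610 s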); conditions: recombinant KvBeta, 4-cyanobenzaldehyde reduction, at 10 µM, stronger effect = higher value
# Voltage-gated potassium channel subunit beta-2 (Rattus norvegicus), sequence (P62483 whole entry, looked up): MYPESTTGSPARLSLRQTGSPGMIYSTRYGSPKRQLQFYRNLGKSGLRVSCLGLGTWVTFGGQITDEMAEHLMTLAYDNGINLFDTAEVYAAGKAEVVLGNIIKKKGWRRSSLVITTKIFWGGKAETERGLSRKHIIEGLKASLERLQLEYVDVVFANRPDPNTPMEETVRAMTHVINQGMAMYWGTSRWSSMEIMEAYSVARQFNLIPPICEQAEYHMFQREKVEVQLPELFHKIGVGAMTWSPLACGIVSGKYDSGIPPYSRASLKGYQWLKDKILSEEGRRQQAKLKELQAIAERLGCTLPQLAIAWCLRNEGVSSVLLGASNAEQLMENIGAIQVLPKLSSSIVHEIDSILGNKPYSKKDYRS
# [5] = target: Voltage-gated potassium channel subunit beta-2 (Rattus norvegicus) (UniProt P62483); experiment: KvBeta positive modulators, primary screen, biochemical, NADPH fluorescence (AID 623;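 active means NADPH fluorescence slope more negative than the mean of all samples by about 3 SD, 99.7% confidence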;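 further: fluorescence intensity change per second fitted from 20 to 320 s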); conditions: Recombinant KvBeta, NADPH fluorescence decrease slope, 10 min; at 10 µM; stronger effect = lower value
# [6] = target: Alpha-2C adrenergic receptor (Homo sapiens) (UniProt P18825); experiment: modulators of alpha2C/GIRK thallium flux, primary screen, cell-based, HEK293 alpha2C/GIRK1/2 (AID 624;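 active means fluorescence slope after compound addition differing from the mean of all screened samples at 99.7% confidence, in either direction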;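 further: slope of fluorescence ratio to pre-addition baseline per second over 15 to 24 s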); conditions: thallium flux BTC fluorescence, at 10 µM, actives lie on both sides
# Alpha-2C adrenergic receptor (Homo sapiens), sequence (P18825 whole entry, looked up): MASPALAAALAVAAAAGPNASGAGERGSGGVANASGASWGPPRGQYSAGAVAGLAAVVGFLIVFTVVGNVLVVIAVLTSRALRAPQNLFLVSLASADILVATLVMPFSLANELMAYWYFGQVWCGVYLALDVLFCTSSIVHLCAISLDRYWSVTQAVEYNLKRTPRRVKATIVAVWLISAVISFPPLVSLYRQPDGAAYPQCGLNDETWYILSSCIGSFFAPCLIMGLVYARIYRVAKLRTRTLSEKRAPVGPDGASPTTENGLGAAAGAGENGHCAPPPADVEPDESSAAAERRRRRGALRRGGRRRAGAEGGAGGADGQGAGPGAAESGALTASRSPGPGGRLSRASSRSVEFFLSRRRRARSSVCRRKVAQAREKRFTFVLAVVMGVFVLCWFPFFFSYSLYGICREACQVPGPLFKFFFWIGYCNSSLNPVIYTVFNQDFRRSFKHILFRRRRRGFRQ
# [7] = inhibitors of Sendai virus-induced IRF3 signaling, primary screen, TLR/RLR signaling modifier project, cell-based, Sendai virus stimulus, luciferase, 10K MLSCN set (AID 602276;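 active means inhibition at or above 50% at 10 µM; inactive means inhibition below 50%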;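 further: firefly luciferase from ISG56 promoter only with Renilla not read in this screen; 0% = Sendai virus plus DMSO and 100% = medium plus DMSO without virus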); conditions: HEK293 RL24 IRF3 luciferase reporter, at 10 µM, stronger effect = higher value
# [8] = inhibitors of poly I:C-induced TLR3 signaling, primary screen, cell-based, poly I:C stimulus, luciferase, 10K MLSCN set (AID 602277;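 active means inhibition of the reporter signal at or above 50%; inactive means inhibition below 50%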); conditions: HEK293-TLR3 RL24 IRF3 luciferase reporter, at 10 µM, stronger effect = higher value
SMILES,cell count [1],inhibition [1],inhibition of aggregation [2],nuclei count [2] [%],inhibition [3],nuclei count [3] [%],fluorescence slope [4],NADPH fluorescence slope [5],slope [6],inhibition [7],inhibition [8]
O=C(CSc1nc(N2CCCCC2)nc(N2CCCCC2)n1)Nc1nccs1,280,-7% (inactive),5.5% (inactive),96.9,-32.8% (inactive),72.8,-0.531 (inactive),7.9e-06 (inactive),0.00662 (inactive),1.6% (inactive),52.4% (active)
O=C(Nc1nc(-c2ccc(S(=O)(=O)N3CCCC3)cc2)cs1)C1COc2ccccc2O1 (stereo not given),731,3.6% (inactive),-24.6% (inactive),91.5,24% (inactive),81.4,-0.413 (inactive),-2.5e-05 (inactive),0.00956 (active),7.86% (inactive),2.65% (inactive)
NC(=O)NC(=O)CSc1cccc(C(F)(F)F)c1,570,-10.9% (inactive),-3.2% (inactive),101,-77.3% (inactive),123,-0.51 (inactive),-6.1e-05 (inactive),0.00622 (inactive),13.4% (inactive),18.2% (inactive)
CCOC(=O)c1cc(CC)sc1NC(=O)CCC(=O)O,415,-3.2% (inactive),3% (inactive),99.8,-75.3% (inactive),109,-0.433 (inactive),-4.9e-06 (inactive),0.00617 (inactive),22% (inactive),26.5% (inactive)
CCCn1c(SCC(=O)Nc2ccccc2C(=O)OC)nc2c1c(=O)n(C)c(=O)n2C,576,-10.9% (inactive),20.6% (inactive),95.3,-152% (inactive),84.8,-0.395 (inactive),-7.6e-05 (inactive),0.00511 (inactive),15.9% (inactive),13% (inactive)
COC(=O)c1ccc(CNC(=O)CSc2nc3sc(C)c(C)c3c(=O)n2C)o1,319,3.3% (inactive),12.1% (inactive),94.6,5.6% (inactive),95.6,-0.434 (inactive),-4e-05 (inactive),0.00252 (inactive),-0.162% (inactive),29.6% (inactive)
Cc1noc(C)c1CSc1nnc2scc(-c3ccc(Cl)cc3)n12,339,-0.4% (inactive),-18.6% (inactive),120,-88.2% (inactive),122,-0.52 (inactive),-2.1e-05 (inactive),0.00506 (inactive),-1.42% (inactive),6.73% (inactive)
Cc1oc2c(CN3CCOCC3)c(O)ccc2c(=O)c1-c1ccc(Br)cc1,543,1.4% (inactive),6.2% (inactive),105,-0.5% (inactive),113,-0.0886 (active),3.7e-06 (inactive),0.00357 (inactive),-3.85% (inactive),26.2% (inactive)
CC1=C(C(=O)N2CCCCC2)C(c2cccs2)C2=C(CCCC2=O)N1 (stereo not given),332,-3.9% (inactive),8.9% (inactive),95.9,-31.6% (inactive),92.4,-0.29 (inactive),-3.5e-05 (inactive),0.0061 (inactive),7.2% (inactive),6.53% (inactive)
COc1ccc(S(=O)(=O)Nc2cc(C)on2)cc1OC,455,6.5% (inactive),-7.8% (inactive),109,-171% (inactive),136,-0.523 (inactive),9.2e-06 (inactive),0.00556 (inactive),7.69% (inactive),12.8% (inactive)
CC(=O)C1=C(C)NC(C)=C(C(C)=O)C1c1cccs1,466,3.5% (inactive),-5.6% (inactive),103,28.1% (inactive),108,-0.369 (inactive),2.7e-05 (inactive),0.00356 (inactive),1.28% (inactive),39.4% (inactive)
CCN(CC)C(=O)CSc1nnc(-c2cc(OC)cc(OC)c2)o1,733,0.6% (inactive),10.3% (inactive),100,19.1% (inactive),109,-0.413 (inactive),-4.5e-05 (inactive),0.00522 (inactive),8.18% (inactive),2.13% (inactive)
COCCCN(Cc1ccccn1)S(=O)(=O)Cc1ccccc1,510,-9.9% (inactive),4.7% (inactive),97.4,10% (inactive),102,-0.517 (inactive),8e-06 (inactive),0.00578 (inactive),3.22% (inactive),15.9% (inactive)
COc1cccc(C2=NOC(C(=O)N3CCN(c4ccccc4)CC3)C2)c1OC (stereo not given),471,15% (inactive),6.5% (inactive),113,8% (inactive),99.4,-0.536 (inactive),-8.8e-06 (inactive),0.00606 (inactive),19% (inactive),6.35% (inactive)
CC1(C)Oc2ccc3ccc(=O)oc3c2C(N2CCCCC2)C1O (stereo not given),329,-4.5% (inactive),15% (inactive),94.7,-30.2% (inactive),104,-0.34 (inactive),1.2e-05 (inactive),0.00144 (inactive),18.2% (inactive),33.6% (inactive)
Cc1c(C(=O)NCCC2=CCCCC2)oc2ccc(S(=O)(=O)N3CCC4(CC3)OCCO4)cc12,643,10.9% (inactive),-35% (inactive),113,-42.7% (inactive),106,-0.413 (inactive),-5.5e-05 (inactive),0.00783 (inactive),16.2% (inactive),29.4% (inactive)
CCCc1cc(=O)oc2c(C)c3occ(C)c3cc12,486,2.1% (inactive),-5.5% (inactive),99.6,-11.9% (inactive),109,-0.57 (inactive),-4.7e-05 (inactive),0.00609 (inactive),2.73% (inactive),6.19% (inactive)
CCn1c(C(=O)N2CCC(C(=O)N3CCN(c4ccccn4)CC3)CC2)cc2sccc21,663,-12.8% (inactive),27.4% (inactive),105,-79.6% (inactive),121,-0.578 (inactive),-4.7e-05 (inactive),0.00642 (inactive),-5.71% (inactive),-29% (inactive)
COc1ccc(-c2nc(C#N)c(N3CCN(c4ccccc4)CC3)o2)cc1,841,1.4% (inactive),-19.5% (inactive),96.2,-64.6% (inactive),118,-0.577 (inactive),1.4e-05 (inactive),0.00659 (inactive),5.66% (inactive),24.4% (inactive)
CCOC(=O)c1sc(NC(=O)CSc2n[nH]c(-c3ccccc3)n2)c(C#N)c1C,634,-4.4% (inactive),-7.1% (inactive),94,106% (active),122,-0.393 (inactive),2.8e-05 (inactive),0.00567 (inactive),7.86% (inactive),-25.2% (inactive)
CCC(C)(C)NC(=O)CN(Cc1ccc2c(c1)OCO2)C(=O)CCC(=O)Nc1ccccn1,517,-20.9% (inactive),-0.5% (inactive),92.4,-59.2% (inactive),114,-0.403 (inactive),-6.3e-05 (inactive),0.00669 (inactive),12.5% (inactive),21.6% (inactive)
Cc1cc(C)n(-c2ccc3cccc(NS(C)(=O)=O)c3n2)n1,221,13.2% (inactive),-10.7% (inactive),76.6,26.7% (inactive),107,-0.392 (inactive),-3.1e-05 (inactive),0.00539 (inactive),11% (inactive),12.8% (inactive)
CCN1CCN(C(=O)c2oc(=O)c3ccccc3c2-c2ccc(C)cc2)CC1,805,-15.2% (inactive),8.7% (inactive),94.3,-58.3% (inactive),121,-0.49 (inactive),-4.9e-05 (inactive),0.00617 (inactive),10.4% (inactive),27.7% (inactive)
CC(CCc1ccco1)NC(=O)Cn1ncc2c1-c1ccccc1OC2 (stereo not given),762,-3.2% (inactive),-17.9% (inactive),126,0.8% (inactive),120,-0.539 (inactive),-1.5e-05 (inactive),0.00662 (inactive),-1.38% (inactive),11.2% (inactive)
CC(CCc1ccccc1)NC(=O)C1CCCN(c2nnc(-n3cccc3)s2)C1 (stereo not given),585,5.8% (inactive),-2.5% (inactive),99.3,-42.8% (inactive),102,-0.57 (inactive),-3.2e-05 (inactive),0.00444 (inactive),8.13% (inactive),18.5% (inactive)
